Screen size: about 5,500 compounds; about 2,000 (36%) were called active. About 18% were inconclusive and are not listed. Cut-off read from the data, not from the text of the source: active = normalized growth mostly below about 0.91 (no sharp cut-off); inconclusive = no clear call, values can overlap the other calls; inactive = mostly above about 0.92. The list shows a part of the results.
Assay: chemical genetic growth profiling, strain panel (AID 1159580);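 note: tested at 20 µM; growth read once vehicle control cultures reached saturation at 30 °C; 1 = growth at the plate median or of vehicle wells; lower values mean less growth of the strain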
Conditions: S. cerevisiae deletion strains, growth OD

Measured: normalized growth

O=C(O)c1cccc2cccc(C(=O)O)c12
active: locus YAR019C, strain CDC15, stronger effect = lower value 0.085 | locus YBL105C, strain PKC1, stronger effect = lower value 0.0837 | locus YBR135W, strain CKS1, stronger effect = lower value 0.0904 | locus YBR136W, strain MEC1, stronger effect = lower value 0.0904 | locus YBR160W, strain CDC28, stronger effect = lower value 0.086 | locus YDL017W, strain CDC7, stronger effect = lower value 0.0824 | locus YDL028C, strain MPS1, stronger effect = lower value 0.0878 | locus YDL108W, strain KIN28, stronger effect = lower value 0.0876 | locus YDL214C, strain PRR2, stronger effect = lower value 0.0872 | locus YDR052C, strain DBF4, stronger effect = lower value 0.0886 | locus YDR054C, strain cdc34, stronger effect = lower value 0.0879 | locus YDR477W, strain SNF1, stronger effect = lower value 0.0946 | locus YER123W, strain YCK3, stronger effect = lower value 0.0991 | locus YER133W, strain GLC7, stronger effect = lower value 0.0939 | locus YFL009W, strain cdc4, stronger effect = lower value 0.0889 | locus YFL029C, strain CAK1, stronger effect = lower value 0.0833 | locus YFR003C, strain YPI1, stronger effect = lower value 0.0828 | locus YFR019W, strain FAB1, stronger effect = lower value 0.0952 | locus YGR040W, strain KSS1, stronger effect = lower value 0.11 | locus YGR052W, strain FMP48, stronger effect = lower value 0.113 | locus YGR092W, strain DBF2, stronger effect = lower value 0.107 | locus YHR030C, strain SLT2, stronger effect = lower value 0.123 | locus YHR079C, strain IRE1, stronger effect = lower value 0.109 | locus YHR082C, strain KSP1, stronger effect = lower value 0.135 | locus YHR205W, strain SCH9, stronger effect = lower value 0.0046 | locus YIL147C, strain SLN1, stronger effect = lower value 0.0851 | locus YJL095W, strain BCK1, stronger effect = lower value 0.118 | locus YJL128C, strain PBS2, stronger effect = lower value 0.0989 | locus YJL157C, strain FAR1, stronger effect = lower value 0.0897 | locus YJR016C, strain ILV3, stronger effect = lower value 0.0848 | locus YJR066W, strain TOR1 (second series), stronger effect = lower value 0.101 | locus YJR066W, strain TOR1, stronger effect = lower value 0.145 | locus YKL048C, strain ELM1, stronger effect = lower value 0.12 | locus YKL067W, strain YNK1, stronger effect = lower value 0.0918 | locus YKL101W, strain HSL1, stronger effect = lower value 0.114 | locus YKL193C, strain SDS22, stronger effect = lower value 0.0868 | locus YKL203C, strain TOR2, stronger effect = lower value 0.108 | locus YLR113W, strain HOG1, stronger effect = lower value 0.184 | locus YLR133W, strain CKI1, stronger effect = lower value 0.0857 | locus YLR403W, strain SFP1, stronger effect = lower value 0.00123 | locus YML070W, strain DAK1, stronger effect = lower value 0.117 | locus YMR001C, strain CDC5, stronger effect = lower value 0.0843 | locus YMR205C, strain PFK2 (second series), stronger effect = lower value 0.0905 | locus YMR277W, strain FCP1, stronger effect = lower value 0.0893 | locus YNL006W, strain LST8, stronger effect = lower value 0.077 | locus YNL020C, strain ARK1, stronger effect = lower value 0.0896 | locus YNL161W, strain CBK1, stronger effect = lower value 0.0944 | locus YNL183C, strain NPR1, stronger effect = lower value 0.112 | locus YNL207W, strain RIO2, stronger effect = lower value 0.0871 | locus YNL222W, strain SSU72, stronger effect = lower value 0.089 | locus YNL307C, strain MCK1 (second series), stronger effect = lower value 0.103 | locus YOL078W, strain AVO1, stronger effect = lower value 0.0865 | locus YOL136C, strain PFK27, stronger effect = lower value 0.0961 | locus YOR061W, strain CKA2, stronger effect = lower value 0.0989 | locus YOR119C, strain RIO1, stronger effect = lower value 0.104 | locus YOR231W, strain MKK1, stronger effect = lower value 0.115 | locus YOR329C, strain SCD5, stronger effect = lower value 0.082 | locus YPL031C, strain PHO85, stronger effect = lower value 0.102 | locus YPL153C, strain RAD53, stronger effect = lower value 0.101 | locus YPL204W, strain HRR25, stronger effect = lower value 0.0938 | locus YPL209C, strain IPL1, stronger effect = lower value 0.0815 | locus YPL256C, strain CLN2, stronger effect = lower value 0.162 | locus YPR025C, strain CCL1, stronger effect = lower value 0.0896 | locus YPR106W, strain ISR1, stronger effect = lower value 0.281 | strain NNK1, stronger effect = lower value 0.0867 | strain TSCII, stronger effect = lower value 0.0877

Reference: PubChem BioAssay AID1159580 (chemical genetic matrix, 2015)
